Measurements published in PMC7819943, “Rice protein-binding microarrays: a tool to detect cis-acting elements near promoter regions in rice”.
The full ranking holds about 35,000 sequences; the median of “fluorescence intensity (a.u.)” is about 10,000, and the highest 2% start at about 52,000. Only a selection was taken, and the highest values are over-represented in it overall.

The sequences below were run against T1, OsWOX13 (Oryza sativa, UniProt Q5QMM3 1-267) (assay: protein-binding microarray (RPBM); PBS, 2% BSA, 51.3 ng/ul salmon testes DNA, 50 uM zinc acetate, 200 nM TF, 25 C, 1 h; high values mean tight binding). Settings: protein: recombinant; tags: N-terminal polyhistidine and DsRed monomer fusion (pET32a); label: CyDye5-dUTP incorporated in the synthesized complementary strand; 3' TTTTT single-stranded linker to array surface; dsDNA, one strand shown.
T1 sequence: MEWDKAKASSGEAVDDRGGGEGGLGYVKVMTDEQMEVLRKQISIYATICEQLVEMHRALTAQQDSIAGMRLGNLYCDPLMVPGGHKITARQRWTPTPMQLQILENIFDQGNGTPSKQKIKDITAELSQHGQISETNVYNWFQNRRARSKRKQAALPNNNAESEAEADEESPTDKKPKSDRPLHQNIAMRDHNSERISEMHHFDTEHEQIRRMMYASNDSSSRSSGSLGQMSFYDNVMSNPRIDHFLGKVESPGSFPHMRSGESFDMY
Method in brief: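 Transcription factors were each fused at the N-terminus to a polyhistidine tag plus DsRed and expressed in E. coli BL21-CodonPlus before Ni–NTA purification. Binding to a double-stranded custom Agilent array was carried out with 200 nM protein at 25 °C for 1 h in PBS, 2% BSA, salmon testes DNA and 50 µM zinc acetate. The binding signal is per-feature fluorescence intensity, in arbitrary units, on an Axon 4000B scanner.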

Sequence | binding signal
GTAAATTGATTTGTATATGGCCATTTCCAACCCAAAACACCGGAGTCACCTAGTGCAG | 56300 fluorescence intensity (a.u.)
AACCAGATTCACCGTGATTAGTTTCACCCTAGTCTAGTCTCGGAGTCACCTAGTGCAG | 10800 fluorescence intensity (a.u.)
TTATATTAATTGGCTATTAGATTAGCTATAGATAAATTGGCGGAGTCACCTAGTGCAG | 60400 fluorescence intensity (a.u.)
TCTAAACTAATCTAATCTAGCAACGCGATTTAGCCGATACCGGAGTCACCTAGTGCAG | 9190 fluorescence intensity (a.u.)
AATAATCATACTAATTATATAAGTATATACTAAATATTATCGGAGTCACCTAGTGCAG | 7370 fluorescence intensity (a.u.)
TGGTATATTAATTATTTCCTTTCCTTCCTTTCCCTTCCGACGGAGTCACCTAGTGCAG | 5690 fluorescence intensity (a.u.)
TTTAAGATCATGATTAACATGACATTGAAGCATTACCACGCGGAGTCACCTAGTGCAG | 5610 fluorescence intensity (a.u.)
CTTGATTGTTCTTTCTTGCTCAAATGCCGGCCTGTGTTGGCGGAGTCACCTAGTGCAG | 53200 fluorescence intensity (a.u.)
TATGATTGATATCCACGAATTGAAGAAGAAGTTGCATTGCCGGAGTCACCTAGTGCAG | 55300 fluorescence intensity (a.u.)
CTTAATTAGCTCTAGCGAGCTAGCTAGCTTGCTCTGTCTTCGGAGTCACCTAGTGCAG | 24200 fluorescence intensity (a.u.)
ACTATTATATTGATCAATTGATTACATAATTCACGTGTCGCGGAGTCACCTAGTGCAG | 43700 fluorescence intensity (a.u.)
TGGGTAGGGGCAGTTAATTGGGAGGGAATTCCTCCTTCACCGGAGTCACCTAGTGCAG | 8890 fluorescence intensity (a.u.)
CATAATTAAAATACTTAAAATATGTGCTCGTAATTATTTACGGAGTCACCTAGTGCAG | 6000 fluorescence intensity (a.u.)
ATTAATGATTGATAGTCAGTCACTTAGCCATGTTATTTTGCGGAGTCACCTAGTGCAG | 65500 fluorescence intensity (a.u.)
AAGAATTGATAGATGAAACGTGATTAGATACTAACTATACCGGAGTCACCTAGTGCAG | 41200 fluorescence intensity (a.u.)
GTGATAATTTAGTTACTAAACATGTTGTGAAACTTTATCTCGGAGTCACCTAGTGCAG | 3720 fluorescence intensity (a.u.)
GATAATGGTAGTGATTGGTTGAGGCTTGAGAGTAGATGTACGGAGTCACCTAGTGCAG | 30600 fluorescence intensity (a.u.)
ATGTTCTTAGATTGATTAAGATTGTCAATTGATTACTCCACGGAGTCACCTAGTGCAG | 60500 fluorescence intensity (a.u.)
TTTAACACAAATGAGAACTTGATCGATTCCTCGTATTGTTCGGAGTCACCTAGTGCAG | 3850 fluorescence intensity (a.u.)
TATTCTGATTGGAACTTATGAGTCTTGAATTCTTGATTCTCGGAGTCACCTAGTGCAG | 39000 fluorescence intensity (a.u.)
TAAAATTAACGTGGACACTAATCTAGTTTAGACTTTGATTCGGAGTCACCTAGTGCAG | 15500 fluorescence intensity (a.u.)

Sequence | binding signal
TACTCTGATTTTGTCCATTACCAGCTGCAAATGGACCAGCCGGAGTCACCTAGTGCAG | 19300 fluorescence intensity (a.u.)
TCTATAAATTGGCCTAGTACCTGGAAAGTGAAATCTGCCACGGAGTCACCTAGTGCAG | 7920 fluorescence intensity (a.u.)
GATATGATGGGTACAAACTGTTATAAACTAACATGTCTATCGGAGTCACCTAGTGCAG | 5970 fluorescence intensity (a.u.)
TTCTAATCAAGCTTTCTGGTTAATTTCTCTATGAATTTAACGGAGTCACCTAGTGCAG | 5250 fluorescence intensity (a.u.)
ATGATGATGATATACACGCCAAATTGAATTAGAAACTGATCGGAGTCACCTAGTGCAG | 6800 fluorescence intensity (a.u.)
TGGAAGTCAAGTCACTAATTGGAAGAAGATGGTGATAATGCGGAGTCACCTAGTGCAG | 16600 fluorescence intensity (a.u.)
TCAAAATTAGAAGTTTGAAGAAATTGGAACGATGTGATGGCGGAGTCACCTAGTGCAG | 7940 fluorescence intensity (a.u.)
TTTTGCAATGTGATTTGCTGGTTTGGATAGTGGAGAAGTTCGGAGTCACCTAGTGCAG | 3300 fluorescence intensity (a.u.)
TCCAAAATCAATCAATTAAAACCCATAGTTATTGTTGACTCGGAGTCACCTAGTGCAG | 53500 fluorescence intensity (a.u.)
GTCTCGTAATTTTCTGTTGAACTATGTAATTGATTTCTTTCGGAGTCACCTAGTGCAG | 10500 fluorescence intensity (a.u.)
ATATTATTATATTATAATTATACTGTATTTATATCTGATACGGAGTCACCTAGTGCAG | 9100 fluorescence intensity (a.u.)
TTTACACTATAATTATATTCACTTATACATTGTAATTACACGGAGTCACCTAGTGCAG | 13800 fluorescence intensity (a.u.)
TCTGTTGATGAATGGATTGATTGATGGATGGATGGATGGTCGGAGTCACCTAGTGCAG | 64100 fluorescence intensity (a.u.)
TGCTAAAATTTTGACAATATTGTTAACTTGCTCTAGTTTACGGAGTCACCTAGTGCAG | 6920 fluorescence intensity (a.u.)
AAGACGGTAATAGACTGTGCGAGTTGAACATGCAACTCTACGGAGTCACCTAGTGCAG | 7360 fluorescence intensity (a.u.)
GAAGTTGATTATGAGCTCTTGGATCTTTTGGCAGGTGCAACGGAGTCACCTAGTGCAG | 19400 fluorescence intensity (a.u.)
ATCTAATCTTGAATTAAACTCACTATCAATTCCCACCATCCGGAGTCACCTAGTGCAG | 4380 fluorescence intensity (a.u.)
ATTAATTAATTAACCTCTAACATTTAACTAATGCAGGTAACGGAGTCACCTAGTGCAG | 56900 fluorescence intensity (a.u.)
AGGACATAATTTTAATGGGGAAATTGGTTCCATACCATCTCGGAGTCACCTAGTGCAG | 20500 fluorescence intensity (a.u.)
ATTGATTGAGAAAATAATGTTGGTGAATAAATTGTTATATCGGAGTCACCTAGTGCAG | 40700 fluorescence intensity (a.u.)
TGAATATGTCCCAAATTAATTGTCACAATGGAGTACTAATCGGAGTCACCTAGTGCAG | 3200 fluorescence intensity (a.u.)
